Here are results for eight molecules from PubChem BioAssay (NCI).

Compounds without any hit were thinned out: in the full panel of roughly 83,000, 20% have a hit.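 How to read the values: 0–100, growth inhibition (40 = 60% inhibited); 0, no net growth; -100 to 0, cell death (-40 = 40% of starting cells died; -100 = all dead).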 Values without a mark were called inactive. Calls of active or inactive are those of the source. Rule for the calls: active = growth percent below 10; inactive = the rest.

What all share (experiment): NCI-60 one-dose screen, 48 h (100 = growth as untreated, 0 = no growth, -100 = all killed)
Holding throughout (settings): 10 µM unless noted

For experiment [1], the system named is NCI-H23 lung.
In experiment [2] the test system is NCI-H226 lung.
The subject of experiment [3] is NCI-H322M lung.
Experiment [4] deals with HOP-62 NSCLC.
For experiment [5], the system named is NCI-H460 lung.
Experiment [6] relates to NCI-H522 lung.
The subject of experiment [7] is A549/ATCC NSCLC.
Experiment [8] concerns 786-0 renal.
Experiment [9] has as its system COLO 205 colon.
Experiment [10] has as its system DU-145 prostate.
The subject of experiment [11] is K-562 leukemia.
Experiment [12] has as its system MALME-3M melanoma.
Experiment [13] relates to MDA-MB-231 breast.
In experiment [14] the test system is RXF 393 renal.
For experiment [15], the system named is SF-268 CNS.
Experiment [16] relates to SF-295 CNS.
Experiment [17] concerns SF-539 CNS.
The subject of experiment [18] is UACC-257 melanoma.
Experiment [19] relates to M14 melanoma.

In the case of `O=C(Nc1ccc(Br)cc1)Nc1nc2ccc([N+](=O)[O-])cc2s1`, the growth in [1] is -21.9% (active); in experiment [2], -3.17% (active); in experiment [3] it was 8.37% (active); in experiment [4], 0.86% (active); in [5], -3.34% (active); in experiment [6] it was 3.86% (active). Also, the growth was 5.83% (active) in experiment [7]; 11.2% in experiment [8]; -37% (active) in experiment [9]; 18.8% in [10]; 2.8% (active) in [11]; -14.1% (active) in experiment [12]. Besides, the growth in experiment [13] was -5.42% (active); in experiment [14], -27.8% (active); in experiment [15] it was 12.2%; in experiment [16] it was -40.1% (active); in [17] it was 0.554% (active); in [18], -16.8% (active). Besides, in [19], the growth was 2.06% (active).

Regarding `COc1cc2oc(-c3cccc(C(=O)N[C@@H](CC(C)C)C(=O)OC(C)(C)C)c3)cc(=O)c2c(OC)c1OC`, the growth in [1] was 60.6%; in [2] it was 72.6%; in [3], 90.4%; in experiment [4], 43.4%; in [5], 37.8%; in experiment [6] it was 83.1%. Moreover, the growth in experiment [7] was 76%; in experiment [8], 67.9%; in experiment [9], 92.8%; in experiment [10], 72.8%; in [11] it was 36.7%; in experiment [12] it was 96.3%. The growth was 72.1% in [13]; 86.2% in experiment [14]; 83.8% in experiment [15]; 52.3% in [16]; 88.6% in [17]; 112% in experiment [18]. For the same molecule, in [19], the growth was 93.7%.

For the molecule `CN(C)CCCOc1ccc2c(c1)CN(C(=O)c1cc(C(=O)N3Cc4cccc(F)c4C3)ccc1O)C2`, the growth was 102% in [1]; 97.2% in [2]; 105% in experiment [3]; 120% in [4]; 105% in [5]; 97.7% in experiment [6]. Also, the growth is 101% in [7]; 108% in experiment [8]; 109% in [9]; 94.9% in experiment [10]; 88.8% in experiment [11]; 103% in [12]. Moreover, the growth in [13] was 103%; in experiment [14] it was 93.3%; in experiment [15], 100%; in [16], 100%; in [17], 91%; in [18] it was 108%. Moreover, in experiment [19], the growth is 106%.

Turning to `COc1cccc2cc(-c3cc4ccccc4[nH]3)/c(=N\NC(=O)c3ccc(Cl)cc3)oc12`, the growth in [1] was 44.6%; in experiment [2], 44%; in experiment [3], 41.5%; in experiment [4], 31.3%; in experiment [5], 18.4%; in experiment [6], 18.7%. The growth in experiment [7] is 39.8%; in [8], 48.5%; in experiment [9], 62.1%; in experiment [10], 48.3%; in [11], 22.1%; in experiment [12], 61.7%. Moreover, the growth in experiment [13] was 41.3%; in experiment [14], 45.9%; in experiment [15] it was 32.9%; in experiment [16], 43.2%; in experiment [17] it was 33.1%; in experiment [18], 17.4%. For the same molecule, in experiment [19], the growth was 31.9%.

For `CCCn1cnc2c(c1=N)C(c1ccc(Cl)cc1)c1sc3c(C)cccc3c1O2` (configuration not stated), the growth in experiment [1] is 20.5%; in experiment [2] it was 62%; in [3], 43.8%; in experiment [4], 44.2%; in experiment [5], 9.41% (active); in experiment [6], -5.59% (active). Besides, the growth is 29.1% in [7]; 33.8% in experiment [8]; 1.53% (active) in [9]; 19.7% in experiment [10]; 7.73% (active) in [11]; 59.5% in experiment [12]. Also, the growth is 28.6% in [13]; -4.19% (active) in [14]; 41.1% in [15]; -6.66% (active) in [16]; -21.1% (active) in experiment [17]; 86.5% in experiment [18]. For the same molecule, the growth in [19] is 8.06% (active).

Take `CC(=O)c1cc(C(=O)N2c3ccccc3Sc3ccccc32)n2ccc3ccccc3c12`: the growth in [1] is 62.8%; in experiment [2], 45.4%; in experiment [3], 61.8%; in experiment [4], 42.4%; in experiment [5] it was 30%; in experiment [6], -38% (active). Further, the growth was 50.3% in experiment [7]; 38.4% in experiment [8]; 36.3% in experiment [9]; 53% in [10]; 20.1% in experiment [11]; 49.6% in experiment [12]. Also, the growth in [13] is 76.7%; in experiment [14] it was 31.7%; in [15] it was 54.1%; in [16] it was 18.8%; in experiment [17] it was 29.5%; in [18] it was 57.4%. Further, in [19], the growth was 33.1%.

On to `CCOC(=O)c1c(Nc2ccccc2)nn2c(-c3cccs3)ccnc12`, for which the growth in experiment [1] was 92.7%; in experiment [2] it was 89%; in [3], 94.4%; in experiment [4] it was 93.8%; in [5] it was 92.3%; in [6], 82.1%. In addition, the growth was 95.2% in experiment [7]; 71% in [8]; 92.7% in [9]; 84.7% in experiment [10]; 59% in experiment [11]; 88.7% in [12]. Also, the growth in experiment [13] is 81.3%; in experiment [14], -6.08% (active); in experiment [15], 91.4%; in experiment [16] it was 84.1%; in [17], 84.1%; in experiment [18] it was 108%. Moreover, the growth in [19] was 91.6%.

As for `CCNC(=O)N1CCc2cc(OC)c(OCCc3ccc(OC)nc3)cc2C1c1ccc(C)cc1C` (configuration not stated), the growth in experiment [1] was 13%; in experiment [2], 33.2%; in experiment [3], 38%; in [4], 21.8%; in experiment [5] it was 1.74% (active); in [6], -34% (active). The growth in experiment [7] is 4.74% (active); in [8] it was 6.15% (active); in experiment [9], 7.67% (active); in [10] it was 12%; in experiment [11] it was 11%; in [12] it was 51.5%. Also, the growth is 15% in experiment [13]; 2.44% (active) in experiment [14]; 20.7% in [15]; 7.92% (active) in experiment [16]; 5.2% (active) in [17]; 41.9% in experiment [18]. Further, in experiment [19], the growth was 12.9%.
